Shown are actives, neighbours in structure and some others; about 2.4% of the full set was active somewhere.
D2 PAM-1 – Beta-Arrestin HTS for Positive Allosteric Modulators of the Human D2 Dopamine Receptor: Potentiators; DiscoveRx D2 beta-arrestin cells, luminescence, 90 min; 100% = 57 uM dopamine signal; potentiation, % (test concentration not listed); 0.23% of 360,000 active; AID 624464, 2012; in the data active = potentiation above about 50%
Target sequence (P14416 whole entry, looked up): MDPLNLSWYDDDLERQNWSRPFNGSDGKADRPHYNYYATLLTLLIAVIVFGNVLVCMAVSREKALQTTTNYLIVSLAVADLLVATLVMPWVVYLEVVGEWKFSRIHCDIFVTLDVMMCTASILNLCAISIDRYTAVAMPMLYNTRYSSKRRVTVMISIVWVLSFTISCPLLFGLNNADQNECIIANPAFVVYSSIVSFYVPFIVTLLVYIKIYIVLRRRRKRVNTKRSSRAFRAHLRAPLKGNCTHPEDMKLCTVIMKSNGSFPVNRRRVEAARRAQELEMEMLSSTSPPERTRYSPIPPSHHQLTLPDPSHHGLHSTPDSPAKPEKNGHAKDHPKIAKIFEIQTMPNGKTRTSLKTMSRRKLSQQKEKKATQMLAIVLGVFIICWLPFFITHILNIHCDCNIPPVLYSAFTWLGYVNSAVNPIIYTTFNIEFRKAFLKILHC
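D2 cells co-treated with compound plus 50 nM dopamine (EC20) for 90 min at 37 deg C to detect potentiation. Beta-arrestin recruitment was read as enzyme-fragment luminescence after 1 h at ambient temperature. Full response was set by 57 uM dopamine.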
D2 PAM-2 – HTS Assay for Positive Allosteric Modulators of the Human D2 Dopamine Receptor: Primary Screen for Potentiators; D(2) dopamine receptor (Homo sapiens), P14416; HEK293 T-REx D2, calcium flux, EC20 dopamine potentiation; potentiation, % at 10 µM; 0.34% of 340,000 active;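 active = potentiation over 3 SD above the plate norm, cut at about 30% in these data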
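Tetracycline-induced Hek293 Trex D2 cells, force-coupled to calcium, loaded with no-wash calcium dye. Compound added with 180 s kinetic read for agonism, then EC20 dopamine and a further 180 s read for potentiation.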
D2 ag-1 – Beta-Arrestin HTS for Positive Allosteric Modulators of the Human D2 Dopamine Receptor: Agonists; D(2) dopamine receptor (Homo sapiens), P14416; DiscoveRx PathHunter D2 beta-arrestin, luminescence, 90 min; 100% = 57 uM dopamine signal; activation, % (test concentration not listed); 0.084% of 360,000 active; in the data active = activation above about 40%
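Agonist mode: compounds alone added to overnight-plated D2 PathHunter cells for 90 min at 37 C, with 57 uM final dopamine (EC100) defining full response. Beta-arrestin recruitment detected by chemiluminescent reagent, read after 1 h at ambient temperature.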
D2 ag-2 – HTS Assay for Allosteric Agonists of the Human D2 Dopamine Receptor: Primary Screen for Agonists; D(2) dopamine receptor (Homo sapiens), P14416; HEK293 T-REx D2 cells, calcium flux agonist mode; activation, % at 2 µM; 0.53% of 340,000 active;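 active = activation over 3 SD above normal in the single-dose calcium agonist read, cut at about 30% in these data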
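Tetracycline-induced HEK293 Trex cells with D2 receptor force-coupled to calcium signaling, plated overnight at 30 C and loaded with no-wash calcium dye. Calcium flux read kinetically for 180 s after compound addition; responses flag agonists.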
D2 antag – HTS Assay for Allosteric Antagonists of the Human D2 Dopamine Receptor: Primary Screen for Antagonists | D(2) dopamine receptor (Homo sapiens), P14416 | HEK293 TREx D2 cells, calcium flux, dopamine EC80 | inhibition, % at 10 µM | 2% of 340,000 active | AID 485344, 2010; in the data active = inhibition above about 30%; inactive = below that, where a call was filed
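Calcium mobilization kinetics were recorded at 1 s intervals in tetracycline-induced HEK293 T-REx D2 cells, first for 180 s after compound addition and then 180 s after EC80 dopamine.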
Hits are given with their value.

Results for CN1CCN(c2oc(-c3ccccc3Cl)nc2S(=O)(=O)c2ccccc2)CC1 ?
D2 PAM-1: inactive; D2 PAM-2: inactive; D2 ag-1: inactive; D2 ag-2: inactive; D2 antag: 79

How did COc1ccccc1CNS(=O)(=O)c1ccc2c(c1)oc(=O)n2C do in these assays?
D2 PAM-1: inactive; D2 PAM-2: inactive; D2 ag-1: inactive; D2 ag-2: inactive; D2 antag: inactive

Results for CC(C)c1nnc(NC(=O)CCC(=O)Nc2ccc(Cl)cc2)s1 ?
D2 PAM-1: inactive; D2 PAM-2: inactive; D2 ag-1: inactive; D2 ag-2: inactive; D2 antag: 40.6

What do the screens show for `CCOC(=O)CNC(=O)CSc1nnc(-c2ccco2)n1Cc1ccco1`?
D2 PAM-1: inactive; D2 PAM-2: inactive; D2 ag-1: inactive; D2 ag-2: inactive; D2 antag: inactive

Results for CCN1C(=O)c2ccccc2S(=O)c2ccc(C(=O)NCc3ccc(OC)cc3)cc21 (stereo unspecified) ?
D2 PAM-1: inactive; D2 PAM-2: inactive; D2 ag-1: inactive; D2 ag-2: inactive; D2 antag: 81

How did O=C(COc1ccc(Cl)cc1)Nc1ccc2c(c1)CCC2 do in these assays?
D2 PAM-1: inactive; D2 PAM-2: inactive; D2 ag-1: inactive; D2 ag-2: inactive; D2 antag: 39

How did O=C(Nc1ccc(-c2cccc(F)c2)cc1)C1CCCN(Cc2ccccn2)C1 (stereo unspecified) do in these assays?
D2 PAM-1: inactive; D2 PAM-2: inactive; D2 ag-1: inactive; D2 ag-2: inactive; D2 antag: inactive

How did COCCNC(=O)C(c1ccc(C)o1)N(C(=O)C(=O)NC1CCCCC1)c1ccc(F)cc1 (stereo unspecified) do in these assays?
D2 PAM-1: inactive; D2 PAM-2: 34; D2 ag-1: inactive; D2 ag-2: inactive; D2 antag: inactive

What do the screens show for `COc1ccc(C(C)=O)cc1CC(=O)Nc1ccccc1-c1ccccc1`?
D2 PAM-1: inactive; D2 PAM-2: 31.2; D2 ag-1: inactive; D2 ag-2: inactive; D2 antag: inactive

How did COc1cc(NC(=O)Nc2nc(C(N)Cc3ccc(C(F)(F)F)cc3)cs2)cc(OC)c1OC (stereo unspecified) do in these assays?
D2 PAM-1: inactive; D2 ag-1: inactive

How did O=C(Nc1ccccc1)Nc1cccc2cccnc12 do in these assays?
D2 PAM-1: inactive; D2 PAM-2: 34; D2 ag-1: inactive; D2 ag-2: inactive; D2 antag: inactive

Results for CCC(Cc1ccccc1)NC(=O)CN(C)S(=O)(=O)c1ccc2c(c1)c(=O)n(C)c(=O)n2C (stereo unspecified) ?
D2 PAM-1: inactive; D2 PAM-2: 52; D2 ag-1: inactive; D2 ag-2: inactive; D2 antag: inactive

What do the screens show for `CCOC(=O)C1(C)C=C(Nc2cccc(C)c2)C(=O)N1c1ccccc1` (stereo unspecified)?
D2 PAM-2: inactive; D2 ag-2: inactive

What do the screens show for `CCn1cc([N+](=O)[O-])c(C(=O)N2N=C3/C(=C/c4cccs4)CCCC3C2c2cccs2)n1` (stereo unspecified)?
D2 PAM-1: inactive; D2 PAM-2: 43; D2 ag-1: inactive; D2 ag-2: inactive; D2 antag: inactive

How did CNC(=O)C[C@@H]1C(=O)N(C2CCCCC2)CC1(C)C do in these assays?
D2 PAM-1: inactive; D2 ag-1: inactive

How did COC(=O)C1=C(C)OC(N)=C(C#N)C1c1cc2cc(C)ccc2nc1Cl (stereo unspecified) do in these assays?
D2 PAM-1: inactive; D2 PAM-2: inactive; D2 ag-1: inactive; D2 ag-2: inactive; D2 antag: inactive

What do the screens show for `Clc1cccc(-n2ncc3c(NCCCN4CCOCC4)ncnc32)c1`?
D2 PAM-2: inactive; D2 ag-2: inactive

Results for O=C(NCC1CCCN(Cc2ccccc2F)C1)c1cccc(C(F)(F)F)c1 (stereo unspecified) ?
D2 PAM-1: inactive; D2 PAM-2: inactive; D2 ag-1: inactive; D2 ag-2: inactive; D2 antag: 31.5

What do the screens show for `CCCCN1C(=O)c2ccc(C(=O)N(C)CC(=O)Nc3ccc(OCC)c(OCC)c3)cc2C1=O`?
D2 PAM-1: inactive; D2 ag-1: inactive

Screening data (PubChem BioAssay)
